Test results reported in PubChem BioAssay (EPA / NIEHS).
Records with an inconclusive call do not appear. Activity calls are given as the source filed them. How the source made its calls, unless noted: active means hit-call score of the fitted dose curve at least 0.9, where 1 is the maximum; inactive means score below 0.9.

Columns and labels:
[1] = CCTE_Shafer_MEA_acute_spike_number: CCTE's Neural Acute Assay for Total Number of Spikes, Shafer Lab (AID 2284008);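 on AC50: curve fitted for decrease in spike count so AC50 reflects inhibitors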
How it was run: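 Rat primary cortical neurons on 48-well MEA plates, DIV 13 or 15, at 37 C. 40 min baseline then 40 min with compound (0.03-40 uM); spikes detected at 8x rms noise, expressed as percent change from baseline.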

[2] = CCTE_Shafer_MEA_acute_firing_rate_mean: CCTE's Neural Acute Assay for Mean Firing Rate, Shafer Lab (AID 2284009);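 further: analyzed for loss of signal so actives lower firing rate relative to DMSO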
How it was run: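 Rat primary cortical neurons on 48-well MEA plates, dosed at 0.03-40 uM on DIV 13 or 15; 40 min spontaneous activity recorded at 37 C before and after compound. Spike rate per electrode averaged per well, expressed as percent change from baseline.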

[3] = CCTE_Harrill_HTTr_Viability_MCF7: CCTE's 6-hour Cell Viability Assessment for the High-Throughput Transcriptomics (HTTr) Platform, in MCF-7 cells cultured in DMEM + 10% fetal bovine serum, Harrill Lab (AID 2284010)
How it was run: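 Viability measured through PI dye exclusion by high-content imaging at 6 h post-dosing.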

[4] = CCTE_Harrill_HTTr_Apoptosis_MCF7: CCTE's 6-hour Apoptosis Assessment for the High-Throughput Transcriptomics (HTTr) Platform, in MCF-7 cells cultured in DMEM + 10% fetal bovine serum, Harrill Lab (AID 2284011)
How it was run: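 MCF-7 cells in DMEM + 10% FBS exposed 6 h to chemicals over an eight-point dilution series. Caspase-3/7 activation imaged by high-content CellEvent Green staining; fitted bidirectionally versus DMSO.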

[5] = CCTE_Harrill_HTTr_CellCount_MCF7: CCTE's Cell Proliferation Assessment for the High-Throughput Transcriptomics (HTTr) Platform, Harrill Lab (AID 2284012; active means hit-call score of the fitted dose curve at least 0.9, where 1 is the maximum;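 further: count of Hoechst-stained nuclei per well by high-content imaging in MCF-7 cells; cells exposed to compound for six hours; intended direction is loss of nuclei count meaning fewer cells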)
How it was run: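 Nuclei counting (Hoechst, high content imaging) in MCF-7 after a 6 h treatment at eight concentrations. Activity fitted bidirectionally, DMSO as negative control.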

[6] = CCTE_Shafer_MEA_acute_burst_number: CCTE's Neural Acute Assay for Single-Electrode Bursts, Shafer Lab (AID 2284013)
How it was run: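 Primary rat cortical neurons on 16-electrode MEA wells, treated on DIV 13 or 15 with compound at 0.03-40 uM. Single-electrode burst count from 40-min recordings at 37 C before and after exposure; percent change from baseline per well, DMSO negative control.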

[7] = CCTE_Shafer_MEA_acute_burst_duration_mean: CCTE's Neural Acute Assay for Mean Burst Duration, Shafer Lab (AID 2284014);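 further: hits are decreases in mean burst duration relative to DMSO controls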
How it was run: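 Rat primary cortical neurons on 48-well MEA, treated at DIV 13 or 15 with 0.03-40 uM in at least 3 wells. Value is percent change in mean burst duration, comparing 40 min recordings at 37 C before and during exposure.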

[8] = CCTE_Shafer_MEA_acute_per_burst_spike_number_mean: CCTE's Neural Acute Assay for Average Number of Spikes Per Burst, Shafer Lab (AID 2284015);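 further: hits are decreases in mean spikes per burst versus baseline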
How it was run: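 We recorded spontaneous network firing of rat cortical neurons for 40 min before and 40 min during exposure to compound at 0.03-40 uM, at 37 C. Spikes were detected adaptively at 8x rms noise, and the change in average spikes per burst was fitted against DMSO.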

[9] = CCTE_Shafer_MEA_acute_interburst_interval_mean: CCTE's Neural Acute Assay for Mean Interburst Interval, Shafer Lab (AID 2284016);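 further: percent change of mean interburst interval versus each well's own pre-dose baseline; curves fitted for decrease in interburst interval relative to DMSO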
How it was run: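 MEA recording of spontaneous network bursting in primary rat cortical cultures; mean interburst interval was compared before and after a 40-min compound exposure (0.03-40 uM) and expressed as percent change, relative to DMSO.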

[10] = CCTE_Shafer_MEA_acute_burst_percentage_mean: CCTE's Neural Acute Assay for Percentage of Spikes in a Burst, Shafer Lab (AID 2284017);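 on AC50: curve fitted for loss of signal so potency reflects decreased burst percentage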
How it was run: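 Compounds were tested at 0.03-40 uM on primary rat cortical neuron networks grown over microelectrodes, with at least three wells per compound. Spontaneous firing was recorded for 40 min before and 40 min after dosing, and the change in burst percentage was computed per well.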

[11] = CCTE_Shafer_MEA_acute_per_network_burst_spike_number_std: CCTE's Neural Acute Assay for Standard Deviation of Number of Spikes in a Network Burst, Shafer Lab (AID 2284020);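 further: fitted for decrease in spike-number SD versus DMSO so actives lower it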
How it was run: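 Rat primary cortical neurons on 48-well MEA (16 electrodes/well), treated DIV 13 or 15 at 0.03-40 uM, ≥3 wells per compound. 40 min recordings at 37 C before and after dosing; value is percent change in network-burst spike-number SD, negative direction vs DMSO.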

[12] = CCTE_Shafer_MEA_acute_per_network_burst_electrodes_number_mean: CCTE's Neural Acute Assay for Mean Number of Electrodes in a Network Burst, Shafer Lab (AID 2284021);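 further: curves fitted for decreases only so hits reduce electrodes per burst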
How it was run: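 Rat primary cortical neurons on 48-well MEAs, DIV 13 or 15, were treated at 0.03-40 uM. Spikes were detected at 8x rms noise and recorded at 37 C. The mean electrodes per network burst in a 40 min exposure recording was expressed as percent change from a 40 min baseline.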

[13] = CCTE_Shafer_MEA_acute_network_burst_percentage: CCTE's Neural Acute Assay for Percentage of Network Bursts, Shafer Lab (AID 2284022);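 further: curves fitted for loss so actives lower network burst percentage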
How it was run: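 Rat primary cortical neuron networks on 48-well MEA plates, DIV 13 or 15, treated acutely with compound (0.03-40 uM, at least three wells). Percent of spikes within network bursts compared between 40-min recordings before and during exposure at 37 C, expressed as percent change.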

[14] = CCTE_Simmons_MITO_max_resp_rate: CCTE's HepG2 Seahorse XF Respirometric Screening Assay at Maximal Respiratory State [uncoupled], Simmons Lab (AID 2284002); details: actives raise or lower the signal
How it was run: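 HepG2 oxygen consumption measured on Seahorse XF after FCCP uncoupling, following test compound injection; 7 concentrations from 125 nM to 100 uM final. Readings every 6 min over 72 min, three biological replicates; bidirectional fit versus DMSO.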

[15] = CCTE_Simmons_MITO_inhib_resp_rate: CCTE's HepG2 Seahorse XF Respirometric Screening Assay at Inhibited Respiratory State [full ETC block], Simmons Lab (AID 2284006); details: actives raise or lower the signal
How it was run: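 Inhibited respiration was taken as HepG2 oxygen consumption after rotenone/antimycin A, which followed test-compound and FCCP injections. Chemicals were tested at seven final concentrations from 125 nM to 100 uM. Activity was fitted bidirectionally relative to DMSO.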

[16] = CCTE_Simmons_MITO_viability: CellTiter-Glo Viability Assessment for CCTE's HepG2 Seahorse XF Respirometric Screening Assay [post-hoc], Simmons Lab (AID 2284007; active means hit-call score of the fitted dose curve at least 0.9, where 1 is the maximum;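 on AC50: cells exposed to chemical for 90 min before the ATP read; actives lower ATP signal relative to DMSO baseline meaning reduced viability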)
How it was run: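 HepG2 cells; test chemical 7 conc. (125 nM–100 uM final) × 90 min; then luminescent ATP detection. DMSO vehicle. Positive control dichlone, 8 conc. from 10 nM to 100 uM final. Loss-of-signal endpoint.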

[17] = biological target: Nucleoli Translocation, AR (gene 367) (UniProt P10275); experiment: UPITT_HCI_U2OS_AR_TIF2_Nucleoli_Antagonist: University of Pittsburgh U2OS Androgen Receptor-Transcriptional Intermediary Factor 2 (AR-TIF2) Antagonism High Content Imaging Assay for Nucleoli Translocation (AID 2283997; active means hit-call score of the fitted dose curve at least 0.9, where 1 is the maximum)
How it was run: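 U2OS cells co-expressing red-fluorescent-tagged human AR and green-fluorescent-tagged TIF2, imaged by high-content microscopy for nucleolar red fluorescence. Antagonist mode against DHT; primary screen at 20 uM final (0.2% DMSO).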

[18] = biological target: Nucleoli Translocation, AR (gene 367) (UniProt P10275); experiment: UPITT_HCI_U2OS_AR_TIF2_Nucleoli_Agonist: University of Pittsburgh U2OS Androgen Receptor-Transcriptional Intermediary Factor 2 (AR-TIF2) Agonism High Content Imaging Assay for Nucleoli Translocation (AID 2283998; active means hit-call score of the fitted dose curve at least 0.9, where 1 is the maximum)
How it was run: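 U2OS cells expressing RFP-tagged human AR and GFP-tagged TIF2; red fluorescence in nucleoli quantified by high-content imaging. Primary screen at 20 uM final (0.2% DMSO); concentration-response 0.195–50 uM (0.5% DMSO), fitted upward versus DMSO.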

[19] = biological target: Ratio of Nucleoli Translocation and Cytoplasm, AR (gene 367) (UniProt P10275); experiment: UPITT_HCI_U2OS_AR_TIF2_Nucleoli_Cytoplasm_Ratio_Antagonist: University of Pittsburgh U2OS Androgen Receptor-Transcriptional Intermediary Factor 2 (AR-TIF2) Antagonism High Content Imaging Assay for Ratio of Nucleoli Translocation and Cytoplasm (AID 2283999; active means hit-call score of the fitted dose curve at least 0.9, where 1 is the maximum;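 further: antagonists lower the DHT-driven ratio of nucleolar to cytoplasmic red signal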)
How it was run: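 High-content imaging quantifies the red nucleolar:cytoplasmic fluorescence ratio in U2OS cells with AR-RFP and TIF2-GFP. Final concentrations are 20 uM (screen) or 0.195–50 uM (dose response), analysed against DHT as baseline.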

[20] = biological target: Ratio of Nucleoli Translocation and Cytoplasm, AR (gene 367) (UniProt P10275); experiment: UPITT_HCI_U2OS_AR_TIF2_Nucleoli_Cytoplasm_Ratio_Agonist: University of Pittsburgh U2OS Androgen Receptor-Transcriptional Intermediary Factor 2 (AR-TIF2) Agonism High Content Imaging Assay for Ratio of Nucleoli Translocation and Cytoplasm (AID 2284000; active means hit-call score of the fitted dose curve at least 0.9, where 1 is the maximum;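 further: hits raise the red nucleolar to cytoplasm ratio above vehicle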)
How it was run: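 U2OS cells expressing RFP-tagged human AR and GFP-tagged TIF2; high-content imaging ratio of nucleolar to cytoplasmic red fluorescence, fitted as gain of signal vs DMSO. Single point at 20 uM final (0.2% DMSO); concentration-response 0.195-50 uM final (0.5% DMSO).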

Chain of Nucleoli Translocation, AR (gene 367) (P10275 whole entry, looked up): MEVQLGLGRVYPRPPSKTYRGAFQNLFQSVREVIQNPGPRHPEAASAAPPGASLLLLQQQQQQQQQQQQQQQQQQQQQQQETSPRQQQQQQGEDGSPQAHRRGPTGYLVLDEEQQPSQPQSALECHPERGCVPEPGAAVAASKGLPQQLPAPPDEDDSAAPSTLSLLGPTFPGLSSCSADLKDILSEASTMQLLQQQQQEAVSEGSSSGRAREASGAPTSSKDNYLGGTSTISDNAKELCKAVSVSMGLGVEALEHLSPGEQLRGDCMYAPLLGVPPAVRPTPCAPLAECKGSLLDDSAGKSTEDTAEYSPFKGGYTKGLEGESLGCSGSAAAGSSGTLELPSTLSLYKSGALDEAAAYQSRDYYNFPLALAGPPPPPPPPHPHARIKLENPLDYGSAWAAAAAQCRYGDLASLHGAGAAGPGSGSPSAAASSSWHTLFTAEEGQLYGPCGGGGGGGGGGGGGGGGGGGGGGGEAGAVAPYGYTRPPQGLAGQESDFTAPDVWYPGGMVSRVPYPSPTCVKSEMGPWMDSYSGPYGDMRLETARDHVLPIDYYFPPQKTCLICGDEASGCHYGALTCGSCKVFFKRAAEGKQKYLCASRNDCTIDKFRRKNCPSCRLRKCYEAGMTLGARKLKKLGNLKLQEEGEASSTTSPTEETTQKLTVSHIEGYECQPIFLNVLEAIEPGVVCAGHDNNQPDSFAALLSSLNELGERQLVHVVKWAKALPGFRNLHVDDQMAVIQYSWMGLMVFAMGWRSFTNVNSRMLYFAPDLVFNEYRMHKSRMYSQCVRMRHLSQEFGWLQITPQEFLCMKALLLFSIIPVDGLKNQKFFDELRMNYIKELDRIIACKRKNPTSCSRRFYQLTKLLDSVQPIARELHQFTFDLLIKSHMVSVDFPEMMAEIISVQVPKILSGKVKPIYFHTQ
Chain of Ratio of Nucleoli Translocation and Cytoplasm, AR (gene 367) (P10275 whole entry, looked up): as above

SMILES: CN(C)CCCN1c2ccccc2Sc2ccc(Cl)cc21
- outcome [1]: inactive
- outcome [2]: inactive
- AC50 [3]: 77.1 µM (active)
- AC50 [4]: 50 µM (active)
- outcome [5]: inactive
- outcome [6]: inactive
- outcome [7]: inactive
- outcome [8]: inactive
- outcome [9]: inactive
- AC50 [10]: 33.2 µM (active)
- outcome [11]: inactive
- outcome [12]: inactive
- outcome [13]: inactive

SMILES: OCC(CO)n1cnc(-c2ccc(F)cc2)c1-c1ccnc(Oc2ccccc2)n1
- outcome [1]: inactive
- outcome [2]: inactive
- outcome [3]: inactive
- outcome [4]: inactive
- outcome [6]: inactive
- outcome [7]: inactive
- outcome [8]: inactive
- outcome [9]: inactive
- outcome [10]: inactive
- outcome [11]: inactive
- outcome [12]: inactive
- outcome [13]: inactive

SMILES: CCCCCCC(C=O)=Cc1ccccc1
- outcome [14]: inactive
- outcome [15]: inactive
- outcome [16]: inactive
- outcome [3]: inactive
- outcome [4]: inactive
- outcome [5]: inactive

SMILES: NCCOCCOCCN
- outcome [17]: inactive
- outcome [18]: inactive
- outcome [19]: inactive
- outcome [20]: inactive
- outcome [3]: inactive
- outcome [4]: inactive

SMILES: C=CCCCCCCCCCCCC
- outcome [17]: inactive
- outcome [18]: inactive
- outcome [19]: inactive
- outcome [3]: inactive
- outcome [4]: inactive

SMILES: CC(=O)O[C@]1(C(C)=O)CC[C@H]2[C@@H]3C=C(Cl)C4=CC(=O)[C@@H]5C[C@@H]5[C@]4(C)[C@H]3CC[C@@]21C
- AC50 [14]: 28.1 µM (active)
- outcome [15]: inactive
- AC50 [16]: 23 µM (active)
- outcome [3]: inactive
- outcome [4]: inactive

SMILES: Cc1cc(Cc2ccc(N)c(C)c2)ccc1N
- AC50 [14]: 50 µM (active)
- outcome [15]: inactive
- AC50 [1]: 15.8 µM (active)
- AC50 [2]: 14.9 µM (active)
- outcome [3]: inactive
- outcome [4]: inactive
- outcome [6]: inactive
- outcome [7]: inactive
- AC50 [8]: 30 µM (active)
- AC50 [9]: 35.7 µM (active)
- AC50 [10]: 30 µM (active)
- AC50 [11]: 20 µM (active)
- AC50 [12]: 29.9 µM (active)
- AC50 [13]: 29.6 µM (active)

SMILES: Cc1ccc(C(C)(C)C)c(O)c1
- outcome [14]: inactive
- outcome [15]: inactive
- outcome [16]: inactive
- AC50 [1]: 10.3 µM (active)
- outcome [2]: inactive
- outcome [3]: inactive
- outcome [4]: inactive
- outcome [6]: inactive
- outcome [7]: inactive
- outcome [8]: inactive
- outcome [9]: inactive
- AC50 [10]: 29.9 µM (active)
- outcome [11]: inactive
- outcome [12]: inactive
- outcome [13]: inactive

SMILES: Nc1nc(=S)c2[nH]cnc2[nH]1
- outcome [17]: inactive
- outcome [18]: inactive
- outcome [20]: inactive
- outcome [1]: inactive
- outcome [2]: inactive
- outcome [3]: inactive
- outcome [4]: inactive
- outcome [5]: inactive
- outcome [6]: inactive
- outcome [7]: inactive
- AC50 [8]: 20 µM (active)
- outcome [9]: inactive
- AC50 [10]: 5.71 µM (active)
- outcome [11]: inactive
- outcome [12]: inactive
- outcome [13]: inactive

SMILES: O=C1OC(c2ccc(O)cc2)(c2ccc(O)cc2)c2ccccc21
- AC50 [17]: 86.2 µM (active)
- AC50 [18]: 78.7 µM (active)
- outcome [19]: inactive
- AC50 [20]: 77 µM (active)
- outcome [14]: inactive
- outcome [15]: inactive
- AC50 [16]: 9.92 µM (active)
- outcome [1]: inactive
- outcome [2]: inactive
- outcome [3]: inactive
- outcome [4]: inactive
- outcome [6]: inactive
- outcome [7]: inactive
- outcome [8]: inactive
- outcome [9]: inactive
- AC50 [10]: 24.6 µM (active)
- AC50 [11]: 20 µM (active)
- outcome [12]: inactive
- AC50 [13]: 31 µM (active)

SMILES: CCOCCOCCO
- outcome [17]: inactive
- outcome [18]: inactive
- outcome [19]: inactive
- outcome [20]: inactive
- outcome [3]: inactive
- outcome [4]: inactive
- outcome [5]: inactive

SMILES: Cc1cc(SC2=C(O)C[C@@](CCc3ccc(N)cc3)(C(C)C)OC2=O)c(C(C)(C)C)cc1CO
- outcome [17]: inactive
- outcome [18]: inactive
- outcome [19]: inactive
- outcome [20]: inactive
- outcome [14]: inactive
- outcome [15]: inactive
- outcome [16]: inactive
- outcome [1]: inactive
- outcome [2]: inactive
- outcome [3]: inactive
- outcome [4]: inactive
- AC50 [6]: 20 µM (active)
- outcome [7]: inactive
- outcome [8]: inactive
- outcome [9]: inactive
- outcome [10]: inactive
- outcome [11]: inactive
- outcome [12]: inactive
- outcome [13]: inactive
